# Paper PMC7862700, “An all-to-all approach to the identification of sequence-specific readers for epigenetic DNA modifications on cytosine”
# Key:
# Assay in all cases: DAPPL (digital affinity profiling via proximity ligation, sequencing); 10 mM Tris-HCl pH 7.5, 50 mM NaCl, 1 mM DTT, 4% glycerol, room temperature, 30 min; GST-TFs on glutathione beads, 16-mer random dsDNA library, 0.1% formaldehyde crosslink after washing; high values mean tight binding
# Details in all cases: protein: recombinant; tags: N-terminal GST; dsDNA, one strand shown
# FLI1 = target: T1, FLI1 (Homo sapiens, UniProt Q01543 1-452)
# T1 sequence: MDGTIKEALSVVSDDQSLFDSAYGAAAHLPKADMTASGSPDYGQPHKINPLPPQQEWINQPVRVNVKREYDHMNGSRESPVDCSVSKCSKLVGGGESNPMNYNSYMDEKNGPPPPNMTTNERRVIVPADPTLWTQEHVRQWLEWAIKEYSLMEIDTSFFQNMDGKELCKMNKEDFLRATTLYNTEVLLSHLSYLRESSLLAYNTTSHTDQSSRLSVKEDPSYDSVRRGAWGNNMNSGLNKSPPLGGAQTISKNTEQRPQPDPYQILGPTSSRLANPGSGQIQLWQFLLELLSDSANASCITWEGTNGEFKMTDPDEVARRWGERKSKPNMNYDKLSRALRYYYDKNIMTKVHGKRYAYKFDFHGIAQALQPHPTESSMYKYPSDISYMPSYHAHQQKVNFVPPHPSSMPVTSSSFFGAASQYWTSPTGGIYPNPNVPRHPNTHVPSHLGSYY
# How it was run: (§1)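 Binding signal is defined as a hexamer's read frequency for one factor over its frequency for the tag-only sample. To obtain reads, GST-fused human transcription factors were expressed in yeast, captured on glutathione beads, barcoded with DNA and pooled with that sample. Pools met 200 nmole of a 16-mer random double-stranded DNA library in Tris/NaCl/DTT/glycerol buffer for 30 min at room temperature before washing, 0.1% formaldehyde crosslinking, proximity ligation (BsaI/T4 ligase, 1 h, 37 °C), PCR and Illumina NextSeq500 sequencing.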
# ELK1 = target: T2, ELK1 (Homo sapiens, UniProt P19419 1-428)
# T2 sequence: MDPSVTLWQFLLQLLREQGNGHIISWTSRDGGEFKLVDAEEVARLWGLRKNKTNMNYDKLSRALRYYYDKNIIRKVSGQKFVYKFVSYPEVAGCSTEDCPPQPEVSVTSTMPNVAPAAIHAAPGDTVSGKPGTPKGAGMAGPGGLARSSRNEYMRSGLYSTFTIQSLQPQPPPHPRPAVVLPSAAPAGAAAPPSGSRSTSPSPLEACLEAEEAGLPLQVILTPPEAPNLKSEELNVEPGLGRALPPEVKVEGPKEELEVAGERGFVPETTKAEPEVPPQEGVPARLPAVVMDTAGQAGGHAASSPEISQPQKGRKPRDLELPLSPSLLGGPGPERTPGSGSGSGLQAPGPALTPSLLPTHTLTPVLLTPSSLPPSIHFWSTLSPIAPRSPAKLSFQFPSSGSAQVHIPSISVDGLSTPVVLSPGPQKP
# How it was run: as §1
# GABPA = target: T3, GABPA (Homo sapiens, UniProt Q06546 1-454)
# T3 sequence: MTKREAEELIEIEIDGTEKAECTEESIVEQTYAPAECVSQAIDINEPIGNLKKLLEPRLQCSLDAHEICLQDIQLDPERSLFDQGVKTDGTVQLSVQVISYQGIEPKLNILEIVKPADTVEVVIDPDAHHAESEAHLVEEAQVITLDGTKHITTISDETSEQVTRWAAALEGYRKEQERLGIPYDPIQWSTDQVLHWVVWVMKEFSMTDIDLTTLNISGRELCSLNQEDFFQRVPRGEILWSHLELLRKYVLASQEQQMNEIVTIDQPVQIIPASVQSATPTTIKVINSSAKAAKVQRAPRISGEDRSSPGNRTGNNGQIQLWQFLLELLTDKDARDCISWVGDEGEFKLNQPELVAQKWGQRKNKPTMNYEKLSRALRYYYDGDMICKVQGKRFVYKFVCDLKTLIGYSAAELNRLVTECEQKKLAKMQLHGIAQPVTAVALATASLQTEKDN
# How it was run: as §1
# ERG = target: T4, ERG (Homo sapiens, UniProt P11308 1-479)
# T4 sequence: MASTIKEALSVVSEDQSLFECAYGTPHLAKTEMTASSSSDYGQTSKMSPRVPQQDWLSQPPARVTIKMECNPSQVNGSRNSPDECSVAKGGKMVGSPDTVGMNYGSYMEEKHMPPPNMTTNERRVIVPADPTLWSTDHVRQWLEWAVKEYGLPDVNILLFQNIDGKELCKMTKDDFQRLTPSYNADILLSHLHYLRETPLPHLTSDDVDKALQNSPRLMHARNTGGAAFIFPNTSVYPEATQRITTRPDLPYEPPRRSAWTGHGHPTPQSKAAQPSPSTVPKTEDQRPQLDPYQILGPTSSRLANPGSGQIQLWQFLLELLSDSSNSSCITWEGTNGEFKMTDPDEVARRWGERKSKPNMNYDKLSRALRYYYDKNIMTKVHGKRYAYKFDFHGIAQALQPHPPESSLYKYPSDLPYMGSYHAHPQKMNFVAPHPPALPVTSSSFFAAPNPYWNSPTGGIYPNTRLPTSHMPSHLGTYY
# How it was run: as §1
# ELF1 = ELF1 (Homo sapiens, UniProt P32519 1-619)
# How it was run: as §1
# EHF = target: T5, EHF (Homo sapiens, UniProt Q9NZC4 1-300)
# T5 sequence: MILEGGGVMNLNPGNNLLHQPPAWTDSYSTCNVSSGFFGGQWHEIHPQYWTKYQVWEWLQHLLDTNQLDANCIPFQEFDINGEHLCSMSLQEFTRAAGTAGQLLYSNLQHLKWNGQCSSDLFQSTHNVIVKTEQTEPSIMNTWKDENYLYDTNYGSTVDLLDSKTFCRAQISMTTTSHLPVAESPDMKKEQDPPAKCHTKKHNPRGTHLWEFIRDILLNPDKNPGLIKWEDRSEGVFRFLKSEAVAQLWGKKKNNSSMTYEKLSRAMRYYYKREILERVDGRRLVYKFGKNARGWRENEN
# How it was run: as §1
# SPIB = SPIB (Homo sapiens, UniProt Q01892 1-262)
# How it was run: as §1
# SPI1 = SPI1 (Homo sapiens, UniProt P17947 1-270)
# How it was run: as §1
# ELK3 = target: T6, ELK3 (Homo sapiens, UniProt P41970 1-407)
# T6 sequence: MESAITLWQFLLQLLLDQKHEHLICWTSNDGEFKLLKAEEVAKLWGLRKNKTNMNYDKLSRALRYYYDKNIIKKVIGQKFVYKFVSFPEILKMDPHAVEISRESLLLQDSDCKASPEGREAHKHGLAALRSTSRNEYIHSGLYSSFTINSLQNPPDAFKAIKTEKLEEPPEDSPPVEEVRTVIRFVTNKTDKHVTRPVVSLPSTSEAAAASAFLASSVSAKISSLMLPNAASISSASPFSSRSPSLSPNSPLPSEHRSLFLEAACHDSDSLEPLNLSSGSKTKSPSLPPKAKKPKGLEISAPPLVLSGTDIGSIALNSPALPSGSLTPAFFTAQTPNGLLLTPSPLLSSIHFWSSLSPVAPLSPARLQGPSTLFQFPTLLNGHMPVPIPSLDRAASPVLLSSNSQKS
# How it was run: as §1
# SPIB, sequence (Q01892 whole entry): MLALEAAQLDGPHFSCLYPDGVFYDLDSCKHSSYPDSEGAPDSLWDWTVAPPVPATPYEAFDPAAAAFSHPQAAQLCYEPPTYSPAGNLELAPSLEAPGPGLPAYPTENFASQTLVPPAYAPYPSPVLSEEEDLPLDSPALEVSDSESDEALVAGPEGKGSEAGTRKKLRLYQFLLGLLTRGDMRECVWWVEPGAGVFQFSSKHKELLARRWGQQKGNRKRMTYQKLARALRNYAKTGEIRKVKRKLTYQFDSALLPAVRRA
# ELF1, sequence (P32519 whole entry): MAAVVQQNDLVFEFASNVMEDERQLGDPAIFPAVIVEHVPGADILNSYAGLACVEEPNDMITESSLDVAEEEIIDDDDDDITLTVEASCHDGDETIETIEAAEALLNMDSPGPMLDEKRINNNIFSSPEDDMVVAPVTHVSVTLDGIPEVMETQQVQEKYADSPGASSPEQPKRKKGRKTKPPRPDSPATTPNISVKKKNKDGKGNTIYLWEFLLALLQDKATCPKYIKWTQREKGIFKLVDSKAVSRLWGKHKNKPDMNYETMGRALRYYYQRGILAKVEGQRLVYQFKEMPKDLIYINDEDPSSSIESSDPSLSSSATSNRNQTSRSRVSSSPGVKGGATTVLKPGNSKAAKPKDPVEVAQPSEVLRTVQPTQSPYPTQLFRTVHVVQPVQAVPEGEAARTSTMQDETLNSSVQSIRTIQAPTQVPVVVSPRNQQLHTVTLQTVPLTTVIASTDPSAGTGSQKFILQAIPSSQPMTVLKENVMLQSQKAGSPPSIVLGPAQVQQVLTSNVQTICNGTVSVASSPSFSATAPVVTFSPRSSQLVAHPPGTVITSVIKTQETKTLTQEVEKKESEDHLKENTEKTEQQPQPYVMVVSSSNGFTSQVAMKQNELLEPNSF
Sequence,binding signal (FLI1),binding signal (ELK1),binding signal (GABPA),binding signal (ERG),binding signal (ELF1),binding signal (EHF),binding signal (SPIB),binding signal (SPI1),binding signal (ELK3)
TATGTG,"1 fold enrichment (6-mer frequency, TF over GST control)","1.08 fold enrichment (6-mer frequency, TF over GST control)","1.05 fold enrichment (6-mer frequency, TF over GST control)","1.06 fold enrichment (6-mer frequency, TF over GST control)","1.06 fold enrichment (6-mer frequency, TF over GST control)","1.07 fold enrichment (6-mer frequency, TF over GST control)","1.05 fold enrichment (6-mer frequency, TF over GST control)",,
CTCATC,"1.5 fold enrichment (6-mer frequency, TF over GST control)","1.36 fold enrichment (6-mer frequency, TF over GST control)","1.41 fold enrichment (6-mer frequency, TF over GST control)","1.34 fold enrichment (6-mer frequency, TF over GST control)","1.35 fold enrichment (6-mer frequency, TF over GST control)","1.35 fold enrichment (6-mer frequency, TF over GST control)","1.41 fold enrichment (6-mer frequency, TF over GST control)","1.21 fold enrichment (6-mer frequency, TF over GST control)","1.47 fold enrichment (6-mer frequency, TF over GST control)"
CCGTCC,"1.37 fold enrichment (6-mer frequency, TF over GST control)","1.37 fold enrichment (6-mer frequency, TF over GST control)","1.29 fold enrichment (6-mer frequency, TF over GST control)","1.42 fold enrichment (6-mer frequency, TF over GST control)","1.37 fold enrichment (6-mer frequency, TF over GST control)","1.42 fold enrichment (6-mer frequency, TF over GST control)","1.25 fold enrichment (6-mer frequency, TF over GST control)","1.21 fold enrichment (6-mer frequency, TF over GST control)","1.39 fold enrichment (6-mer frequency, TF over GST control)"
TAGAAT,"1.1 fold enrichment (6-mer frequency, TF over GST control)","1.06 fold enrichment (6-mer frequency, TF over GST control)","1.03 fold enrichment (6-mer frequency, TF over GST control)","1.03 fold enrichment (6-mer frequency, TF over GST control)","1.1 fold enrichment (6-mer frequency, TF over GST control)","1.01 fold enrichment (6-mer frequency, TF over GST control)",,"1.15 fold enrichment (6-mer frequency, TF over GST control)","1.15 fold enrichment (6-mer frequency, TF over GST control)"
CTCAGC,"1.15 fold enrichment (6-mer frequency, TF over GST control)","1.22 fold enrichment (6-mer frequency, TF over GST control)","1.38 fold enrichment (6-mer frequency, TF over GST control)","1.24 fold enrichment (6-mer frequency, TF over GST control)","1.3 fold enrichment (6-mer frequency, TF over GST control)","1.28 fold enrichment (6-mer frequency, TF over GST control)","1.35 fold enrichment (6-mer frequency, TF over GST control)","1.23 fold enrichment (6-mer frequency, TF over GST control)","1.12 fold enrichment (6-mer frequency, TF over GST control)"
ATGAAG,"1.1 fold enrichment (6-mer frequency, TF over GST control)","1.1 fold enrichment (6-mer frequency, TF over GST control)","1.04 fold enrichment (6-mer frequency, TF over GST control)","1.1 fold enrichment (6-mer frequency, TF over GST control)","1.04 fold enrichment (6-mer frequency, TF over GST control)","1.06 fold enrichment (6-mer frequency, TF over GST control)",,"1.05 fold enrichment (6-mer frequency, TF over GST control)","1.05 fold enrichment (6-mer frequency, TF over GST control)"
CAAGAA,"1.03 fold enrichment (6-mer frequency, TF over GST control)","1.11 fold enrichment (6-mer frequency, TF over GST control)","1.02 fold enrichment (6-mer frequency, TF over GST control)","1.11 fold enrichment (6-mer frequency, TF over GST control)","1.03 fold enrichment (6-mer frequency, TF over GST control)","1.04 fold enrichment (6-mer frequency, TF over GST control)",,"1.06 fold enrichment (6-mer frequency, TF over GST control)","1.06 fold enrichment (6-mer frequency, TF over GST control)"
